Laboratory results as given in PubChem BioAssay (NCI).
About 79,000 compounds went through this panel and 15% of them were active in at least one assay; those are over-represented in the sample as a whole. Calls of active or inactive are those of the source. No stated cut-off is given here; in the data, active means growth inhibition above about 70%; inactive means the rest.

Legend:
[1] = NCI Yeast Anticancer Drug Screen. Data for the rad50 strain (AID 155);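 further: 0% = growth of vehicle-only cultures of the same strain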; conditions: S. cerevisiae rad50 strain growth inhibition, stronger effect = higher value
How it was run: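 Relative growth inhibition (compound vs vehicle) was measured in yeast with a defined repair-gene alteration.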

[2] = NCI Yeast Anticancer Drug Screen. Data for the mec2-1 strain (AID 157); conditions: S. cerevisiae mec2-1 strain, stronger effect = higher value
How it was run: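 Each compound was tested on mec2-1 yeast, a strain altered in DNA damage repair or cell cycle control. Growth inhibition is reported relative to vehicle.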

[3] = NCI Yeast Anticancer Drug Screen. Data for the sgs1 mgt1 strain (AID 161);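 further: 0% = growth of cultures given vehicle only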; conditions: S. cerevisiae sgs1 mgt1 strain, stronger effect = higher value
How it was run: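 Mutant yeast exposed to compound; growth scored against vehicle-only wells.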

[4] = NCI Yeast Anticancer Drug Screen. Data for the cln2 rad14 strain (AID 165);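 further: 0% = growth equal to vehicle treated cultures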; conditions: S. cerevisiae cln2 rad14 strain, stronger effect = higher value
How it was run: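 Test compounds were added to cln2 rad14 yeast cultures; inhibition of growth was then determined by comparison with vehicle treatment.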

[5] = NCI Yeast Anticancer Drug Screen. Data for the bub3 strain (AID 167); conditions: S. cerevisiae bub3 mutant strain, stronger effect = higher value
How it was run: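 Screening used yeast with an engineered genetic alteration affecting cell cycle control. Compound-exposed cultures were compared with vehicle cultures, and reduced growth was taken as inhibition.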

[6] = NCI Yeast Anticancer Drug Screen. Data for the mlh1 rad18 strain (AID 175); conditions: S. cerevisiae mlh1 rad18 strain growth inhibition, stronger effect = higher value
How it was run: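 Inhibition values reflect reduced growth of mutant yeast versus vehicle-treated controls following compound exposure; the mutations affect DNA damage repair.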

[7] = NCI Yeast Anticancer Drug Screen. Data for the wt1 strain (AID 149);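 further: 0% = growth of vehicle-treated wt1 cultures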; conditions: S. cerevisiae wt1 strain (SPY 50644) growth inhibition, stronger effect = higher value
How it was run: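 Using yeast strain wt1, compound-induced growth inhibition was determined against vehicle-treated cultures.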

[8] = NCI Yeast Anticancer Drug Screen. Data for the mgt1 strain (AID 153); conditions: S. cerevisiae mgt1 mutant growth inhibition, stronger effect = higher value
How it was run: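 In the mgt1 strain, test compounds were added and growth inhibition was determined relative to vehicle-treated controls.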

[9] = NCI Yeast Anticancer Drug Screen. Data for the CLN2oe strain (AID 163);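 further: 0% = growth of vehicle-only control cultures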; conditions: S. cerevisiae CLN2oe strain, stronger effect = higher value
How it was run: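 First, the altered yeast strain was treated with each compound; second, its growth was measured; finally, inhibition was derived by comparison with vehicle controls.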

[10] = NCI Yeast Anticancer Drug Screen. Data for the wt2 strain (AID 169);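 further: 0% = growth of vehicle-treated yeast cultures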; conditions: S. cerevisiae wt2 strain growth inhibition, stronger effect = higher value
How it was run: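 The panel's yeast strains carry defined changes in DNA repair or cell cycle genes. Each strain is grown with compound, and growth loss is scored relative to vehicle.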

[11] = NCI Yeast Anticancer Drug Screen. Data for the mlh1 strain (AID 171);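 further: 0% = growth of vehicle-treated control cultures of the same strain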; conditions: S. cerevisiae mlh1 strain growth inhibition, stronger effect = higher value
How it was run: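 Inhibition values reflect reduced yeast growth in the presence of compound, referenced to vehicle controls, using a strain chosen for its alteration in DNA repair or cell cycle control.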

[12] = NCI Yeast Anticancer Drug Screen. Data for the sgs1 strain (AID 173);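 further: 0% = growth of vehicle-only control cultures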; conditions: S. cerevisiae sgs1 mutant, stronger effect = higher value
How it was run: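 Vehicle-treated cultures served as reference for growth inhibition of a yeast strain altered in DNA damage repair or cell cycle control after compound exposure.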

[13] = NCI Yeast Anticancer Drug Screen. Data for the rad18 strain (AID 177); conditions: S. cerevisiae rad18 mutant growth inhibition, stronger effect = higher value
How it was run: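 Steps: expose repair-mutant yeast to compound; measure growth; express as inhibition relative to vehicle control.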

[14] = at 5.0 µM (retest, dose inferred, filed as 0.5)
[15] = at 50.0 µM (retest, dose inferred, filed as 5.0)

Measured: growth inhibition

Cc1cc([N+](=O)[O-])c(O)c([N+](=O)[O-])c1C
inactive: [1]; [14] 2% | [1]; at 50.0 µM 67.5% | [2]; [14] 12% | [2]; [15] 47% | [2]; at 50.0 µM 26.6% | [3]; [14] 3% | [3]; at 50.0 µM 62.5% | [4]; [14] -42% | [4]; [15] 34% | [4]; at 50.0 µM 45.4% | [5]; [14] 11% | [5]; [15] 58% | [5]; at 50.0 µM 63.2% | [6]; [14] -7% | [6]; at 50.0 µM 54.1%
active: [1]; [15] 71% | [3]; [15] 70% | [6]; [15] 90%

ClC1=C(Cl)C(Cl)(Cl)SS1
active: [1]; [14] 100% | [1]; [15] 99% | [1]; at 50.0 µM 88.7% | [2]; [14] 100% | [2]; [15] 99% | [2]; at 50.0 µM 91.5% | [3]; [14] 100% | [3]; [15] 99% | [3]; at 50.0 µM 92.1% | [4]; [14] 100% | [4]; [15] 99% | [4]; at 50.0 µM 91.5% | [5]; [14] 100% | [5]; [15] 99% | [5]; at 50.0 µM 89.3% | [6]; [14] 99% | [6]; [15] 99%

O=C(c1ccccc1)C1C(c2ccccc2[N+](=O)[O-])N1C1CCCCC1 (stereo unspecified)
inactive: [7]; at 1.2 µM -1% | [7]; at 3.7 µM 1% | [7]; at 11.0 µM 8% | [7]; at 33.0 µM 41% | [8]; at 1.2 µM 1% | [8]; at 3.7 µM 2% | [8]; at 11.0 µM 10% | [8]; at 33.0 µM 52% | [2]; at 1.2 µM 4% | [2]; at 3.7 µM 10% | [2]; [14] 1% | [2]; at 11.0 µM 23% | [2]; at 33.0 µM 66% | [2]; [15] 58% | [3]; [14] 15% | [9]; at 1.2 µM -4% | [9]; at 3.7 µM -2% | [9]; at 11.0 µM 3% | [9]; at 33.0 µM 38% | [4]; [14] -18% | [4]; [15] 13% | [5]; at 1.2 µM -11% | [5]; at 3.7 µM -2% | [5]; [14] -4% | [5]; at 11.0 µM -14% | [10]; at 1.2 µM 1% | [10]; at 3.7 µM 3% | [10]; at 11.0 µM 11% | [10]; at 33.0 µM 62% | [11]; at 1.2 µM 4% | [11]; at 3.7 µM 8% | [11]; at 11.0 µM 19% | [11]; at 33.0 µM 45% | [12]; at 1.2 µM 9% | [12]; at 3.7 µM 21% | [12]; at 11.0 µM 52% | [6]; [14] 0% | [13]; at 1.2 µM 10% | [13]; at 3.7 µM 23% | [13]; at 11.0 µM 65%
active: [7]; at 100.0 µM 80% | [8]; at 100.0 µM 83% | [2]; at 50.0 µM 94.7% | [2]; at 100.0 µM 88% | [3]; [15] 75% | [3]; at 50.0 µM 93.6% | [9]; at 100.0 µM 78% | [4]; at 50.0 µM 83.2% | [5]; at 33.0 µM 70% | [5]; [15] 72% | [5]; at 50.0 µM 95% | [5]; at 100.0 µM 87% | [10]; at 100.0 µM 84% | [11]; at 100.0 µM 90% | [12]; at 33.0 µM 85% | [12]; at 100.0 µM 91% | [6]; [15] 80% | [6]; at 50.0 µM 96.2% | [13]; at 33.0 µM 88% | [13]; at 100.0 µM 91%

O=c1ssc(Cl)c1Cl
active: [1]; [14] 97% | [1]; [15] 98% | [1]; at 50.0 µM 86.5% | [2]; [14] 96% | [2]; [15] 100% | [2]; at 50.0 µM 89.2% | [3]; [14] 100% | [3]; [15] 100% | [3]; at 50.0 µM 89.7% | [4]; [14] 93% | [4]; [15] 98% | [4]; at 50.0 µM 89.1% | [5]; [14] 99% | [5]; [15] 100% | [5]; at 50.0 µM 87.6% | [6]; [14] 97% | [6]; [15] 98%

c1ccc2c(c1)[As]=c1ccccc1=[As]2 (stereo unspecified)
inactive: [1]; [14] 65% | [3]; [14] 58% | [4]; [14] 36%
active: [1]; [15] 99% | [1]; at 50.0 µM 89% | [2]; [14] 95% | [2]; [15] 99% | [2]; at 50.0 µM 91.5% | [3]; [15] 99% | [3]; at 50.0 µM 92% | [4]; [15] 99% | [4]; at 50.0 µM 92.1% | [5]; [14] 91% | [5]; [15] 98% | [5]; at 50.0 µM 90.2% | [6]; [14] 72% | [6]; [15] 99% | [6]; at 50.0 µM 91.4%

CCC1(O)C(=O)OCc2c1cc1n(c2=O)Cc2cc3ccc(C#N)cc3nc2-1 (stereo unspecified)
active: [1]; [14] 71%
inactive: [1]; [15] 57% | [1]; at 50.0 µM 51% | [2]; [14] 11% | [2]; [15] -6% | [2]; at 50.0 µM -20.8% | [3]; [14] 11% | [3]; [15] -132% | [3]; at 50.0 µM -30.6% | [4]; [14] 10% | [4]; [15] -5% | [4]; at 50.0 µM -16.7% | [5]; [14] -6% | [5]; [15] -63% | [5]; at 50.0 µM -4.05% | [6]; [14] 10% | [6]; [15] -9% | [6]; at 50.0 µM -15.6%

C[C@@H]1CC[C@@]2(NC1)O[C@H]1C[C@H]3[C@@H]4CC[C@H]5C[C@@H](O)CC[C@]5(C)[C@H]4CC[C@]3(C)[C@H]1[C@@H]2C
active: [1]; [15] 98% | [1]; at 50.0 µM 92.8% | [2]; [15] 98% | [2]; at 50.0 µM 93.5% | [3]; [15] 100% | [3]; at 50.0 µM 93.9% | [4]; [15] 99% | [4]; at 50.0 µM 92% | [5]; [15] 99% | [5]; at 50.0 µM 93.5% | [6]; [15] 98% | [6]; at 50.0 µM 87.7%
inactive: [1]; [14] 45% | [2]; [14] 30% | [3]; [14] 61% | [4]; [14] 46% | [5]; [14] 46% | [6]; [14] 31%
